# Experimental data as given in PubChem BioAssay (NCATS).
# Results filed as inconclusive are left out. Unmarked numbers belong to inactive results. Calls of active or inactive are those of the source. Unless noted, the call rests on the fitted dose curve; in most records, active means well fitted curve in the direction sought with a large enough effect; inconclusive means small, poorly fitted or top-dose-only effect, or another doubt; inactive means no such curve, though single readings can be large; an effect the other way counts as inactive or inconclusive.
# How the values were obtained:
# [1] = HEK-293 Cancer Cell Toxicity qHTS against the NCATS CANVASS Library (AID 1347355)
# How it was run: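 qHTS cytotoxicity: compounds tested in 11 concentrations on 1000 seeded cells per well over 72 h; bortezomib served as control; signal from CellTiter-Glo luminescence.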
# [2] = KB-8-5-11 Cancer Cell Toxicity qHTS against the NCATS CANVASS Library (AID 1347364)
# How it was run: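 Natural products were titrated in 11 points onto KB-8-5-11 cells, 500 per well, and cytotoxicity was scored from CellTiter-Glo luminescence after 72 hr culture.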
# [3] = KB-3-1 Cancer Cell Toxicity qHTS against the NCATS CANVASS Library (AID 1347366)
# How it was run: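 CellTiter-Glo luminescence measured viability after 72 h at 37C. KB-3-1 cells were seeded at 500 per well in DMEM/10% FBS.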
# [4] = qHTS for Hypoxia signaling pathway (HIF-1) antagonists against the NCATS CANVASS Library (AID 1347374)
# How it was run: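 HRE-bla ME-180 cells (2,000/well, 0.5% dialyzed FBS) were pre-incubated 5 h, then given an 11-point compound series plus CoCl2 (60 uM solution as added) for 17 h at 37C. CCF4 β-lactamase read (ex 405, em 460/530 nm) after 2 h at RT.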
# [5] = qHTS assay for small molecule disruptors of mitochondrial membrane potential screened against the NCATS CANVASS Library (AID 1347389)
# How it was run: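 Compounds tested in 11-point qHTS series on HepG2 cells for 1 hr; membrane-potential dye added for 30 min at 37C. Lower red-to-green ratio indicates loss of potential.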
# [6] = qHTS for inhibitors of Wild type Zika virus screened against the NCATS CANVASS Library (AID 1347396)
# How it was run: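 Vero 766 cells, 1000/well, o/n attach; cpds pin-transferred (11-pt qHTS); WT Zika added; 72 h, 37C, 5% CO2; CellTiter Glo lumi. Uninfected + vehicle = 100% inhibition.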
# [7] = Viability qHTS for inhibitors of the SERCaMP assay screened against the NCATS CANVASS Library (AID 1347400)
# How it was run: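 Cytotoxicity counter-screen: ATP content (CellTiter-Glo luminescence) of SH-SY5Y-GLuc SERCaMP MJH297 cells after 48 h at 37C with compounds in an 11-point qHTS series.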
# [8] = qHTS for inhibitors of Rabies Virus screened against the NCATS CANVASS Library (AID 1347402; calls by dose curve)
# [9] = qHTS to identify inhibitors of the type 1 interferon - major histocompatibility complex class I in skeletal muscle: primary screen against the NCATS Mechanism Interrogation Plate v5.0 (MIPE) Libary (AID 1347411)
# How it was run: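 Cells were genome-edited human myoblasts carrying a HiBit tag on endogenous HLA-B. They were treated with IFN-beta (4.0 ng/ml) and titrated compounds (top 46 uM) for 24 hrs before lytic HiBiT detection.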
# [10] = target: Glutathione peroxidase 1 (Homo sapiens) (UniProt P07203); experiment: Primary qHTS Assay for Inhibitors of Recombinant Selenoprotein Glutathione Peroxidase 1 (GPX1) (AID 1845191)
# How it was run: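 GR-coupled assay: compounds preincubated 30 min at room temperature with GPX1, then reaction started with CHP; final 10 nM GPX1, 1 mM GSH, 0.5 mM CHP, 0.5 mM NADPH, 100 nM GR, 0.01% BSA, pH 7.5 Tris buffer. NADPH fluorescence (340/450 nm) read at 0 and 15 min.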
# [11] = target: Phospholipid hydroperoxide glutathione peroxidase GPX4 (Homo sapiens) (UniProt P36969); experiment: Primary qHTS Assay for Inhibitors of Recombinant Selenoprotein Glutathione Peroxidase 4 (GPX4) (AID 1845192)
# How it was run: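 GR-coupled assay: recombinant GPX4 preincubated 30 min with compound at room temperature; final 200 nM GPX4, 1 mM GSH, 0.5 mM cumene hydroperoxide, 0.5 mM NADPH, 100 nM GR, 0.01% BSA, pH 7.5 Tris. NADPH fluorescence (340/450 nm) read at 0 and 15 min.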
# Chain of Glutathione peroxidase 1 (Homo sapiens) (P07203 whole entry, looked up): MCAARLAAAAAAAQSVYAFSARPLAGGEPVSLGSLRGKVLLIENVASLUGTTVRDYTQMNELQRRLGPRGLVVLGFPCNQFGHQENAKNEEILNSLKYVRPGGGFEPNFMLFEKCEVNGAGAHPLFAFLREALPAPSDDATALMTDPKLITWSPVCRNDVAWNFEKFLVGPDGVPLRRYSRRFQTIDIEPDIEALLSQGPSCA
# Chain of Phospholipid hydroperoxide glutathione peroxidase GPX4 (Homo sapiens) (P36969 whole entry, looked up): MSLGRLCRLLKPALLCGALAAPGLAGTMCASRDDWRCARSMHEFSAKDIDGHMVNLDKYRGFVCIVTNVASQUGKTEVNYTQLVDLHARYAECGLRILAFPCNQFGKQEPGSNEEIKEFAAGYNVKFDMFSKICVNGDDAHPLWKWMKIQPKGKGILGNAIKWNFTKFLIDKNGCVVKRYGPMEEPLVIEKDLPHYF
smiles,measurement,setting,value
C[C@]12CC(O)C3[C@@H](CC[C@@H]4C[C@@H](O)CC[C@]34CO)[C@@]1(O)CC[C@@H]2C1=CC(=O)OC1 (some centres undefined),Potency,[1],3.72 µM (active)
same,Potency,[2],5.9 µM (active)
same,Potency,[3],9.35 µM (active)
same,Potency,[4],2.98 µM (active)
same,Potency,[5],inactive
same,Potency,[6],inactive
same,Potency,[7],7.6 µM (active)
same,outcome,[8],inactive
COC1=C(C2=C(OC)C(=O)c3cc4c(c(O)c3C2=O)C(=O)O[C@H](C)C4)C(=O)c2c(cc3c(c2O)C(=O)O[C@H](C)C3)C1=O,Potency,[1],inactive
same,Potency,[2],inactive
same,Potency,[3],inactive
same,Potency,[6],inactive
same,Potency,[7],inactive
same,outcome,[8],inactive
C=CC(C)(C)[C@@]12C[C@H]3C(=O)N/C(=C\c4cnc[nH]4)C(=O)N3[C@@H]1Nc1ccccc12,Potency,[1],inactive
same,Potency,[2],inactive
same,Potency,[3],inactive
same,Potency,[4],inactive
same,Potency,[5],inactive
same,Potency,[6],inactive
same,Potency,[7],inactive
same,outcome,[8],inactive
c1ccc2nc3c(cc2c1)[nH]c1ccccc13,Potency,[1],inactive
same,Potency,[2],inactive
same,Potency,[3],inactive
same,Potency,[4],inactive
same,Potency,[5],16.6 µM (active)
same,Potency,[6],inactive
same,Potency,[7],inactive
same,outcome,[8],inactive
CCC(=O)N[C@@H](C[C@H](C)C(Cl)(Cl)Cl)C(=O)N1C(=O)C=C(OC)[C@@H]1C[C@H](C)C(Cl)Cl,Potency,[1],inactive
same,Potency,[3],inactive
same,Potency,[4],inactive
same,Potency,[6],inactive
same,Potency,[7],inactive
COC(=O)[C@@]12OC[C@]34[C@H]([C@@H](O)[C@@H]1O)[C@@]1(C)CC(=O)C(O)=C(C)[C@@H]1C[C@H]3OC(=O)[C@H](OC(=O)/C=C(\C)C(C)C)[C@@H]24,Potency,[9],0.0658 µM (active)
same,Potency,[10],inactive
same,Potency,[11],inactive
O=C(CBr)N1CC([N+](=O)[O-])([N+](=O)[O-])C1,Potency,[9],inactive
same,Potency,[10],inactive
same,Potency,[11],inactive
COc1cc2cc(c1Cl)N(C)C(=O)C[C@H](OC(=O)C(C)C)[C@]1(C)O[C@@H]1[C@H](C)[C@@H]1C[C@@](O)(NC(=O)O1)[C@H](OC)/C=C/C=C(\C)C2,Potency,[9],inactive
same,Potency,[10],inactive
same,Potency,[11],inactive
C[C@]12COC(=O)C[C@@H]1CC[C@@H]1[C@@H]2CC[C@@]2(C)[C@H]1CC[C@]2(C)O,Potency,[9],inactive
same,Potency,[10],inactive
same,Potency,[11],inactive
CO/C1=C/C(C)=C\[C@@H](C)[C@@H](O)[C@@H](C)C/C(C)=C\C=C/[C@H](OC)[C@@H]([C@@H](C)[C@@H](O)[C@H](C)[C@@]2(O)C[C@@H](O)[C@H](C)[C@@H](C(C)C)O2)OC1=O,Potency,[9],inactive
same,Potency,[10],inactive
same,Potency,[11],inactive
C=C(C)[C@@H]1CCC(C)=C[C@H]1c1c(O)cc(CCCCC)cc1O,Potency,[9],33 µM (active)
same,Potency,[10],inactive
same,Potency,[11],17.8 µM (active)
CC(=O)O[C@@]12CO[C@@H]1C[C@H](O)[C@@]1(C)C(=O)[C@H](O)C3=C(C)[C@@H](O)C[C@@](O)([C@@H](OC(=O)c4ccccc4)[C@H]21)C3(C)C,Potency,[9],inactive
same,Potency,[10],inactive
same,Potency,[11],inactive
O=C1CC(c2ccc(O)cc2)Oc2cc(O)cc(O)c21 (centres undefined),outcome,[8],inactive
Cn1c(/C=C/CO)c(CO)c2c1C(=O)C=C(N1CC1)C2=O,Potency,[9],inactive
same,Potency,[10],inactive
same,Potency,[11],inactive
Cc1[nH]ncc1-c1cc2nc([C@@H]3CC4CCN3CC4)[nH]c(=O)c2s1,Potency,[9],7.39 µM (active)
same,Potency,[10],inactive
same,Potency,[11],inactive
COC12C(COC(N)=O)C3=C(C(=O)C(C)=C(N)C3=O)N1CC1C2N1C (centres undefined),Potency,[9],inactive
same,Potency,[10],inactive
same,Potency,[11],inactive
COC[C@H]1OC(=O)c2coc3c2[C@@]1(C)C1=C(C3=O)[C@@H]2CC[C@H](O)[C@@]2(C)C[C@H]1OC(C)=O,Potency,[9],inactive
same,Potency,[10],inactive
same,Potency,[11],inactive
COc1ccc2oc3c(OC)c(OC)c(OC)c(OC)c3c(=O)c2c1,"activity change, negative = inhibition",[8],-7.41% [at 9.14 µM]
Cc1c(N)nc([C@H](CC(N)=O)NC[C@@H](N)C(N)=O)nc1C(=O)N[C@H](C(=O)N[C@@H](C)[C@H](O)[C@@H](C)C(=O)N[C@@H](C(=O)NCCc1nc(-c2nc(C(=O)NCCC[S+](C)C)cs2)cs1)[C@@H](C)O)C(O[C@H]1O[C@H](CO)[C@H](O)[C@@H](O)[C@H]1O[C@H]1O[C@H](CO)[C@@H](O)[C@H](OC(N)=O)[C@@H]1O)c1cnc[nH]1 (some centres undefined),Potency,[9],inactive
same,Potency,[10],inactive
same,Potency,[11],inactive
COc1cc(C)[nH]c(=O)c1CNC(=O)c1c(C)n([C@H](C)C2CCN(CC(F)(F)F)CC2)c2ccccc12,Potency,[9],inactive
same,Potency,[10],inactive
same,Potency,[11],inactive
CC(=O)OC[C@H]1O[C@@H]([S-])[C@H](OC(C)=O)[C@@H](OC(C)=O)[C@@H]1OC(C)=O.CC[PH+](CC)CC.[Au],Potency,[9],1.17 µM (active)
same,Potency,[11],inactive
CCCCCCC(C)(C)c1cc(O)c2c(c1)OC(C)(C)C1CC=C(CO)C[C@H]21 (some centres undefined),Potency,[9],13.1 µM (active)
same,Potency,[10],inactive
same,Potency,[11],inactive
N#CC(O[C@@H]1O[C@H](CO[C@@H]2O[C@H](CO)[C@@H](O)[C@H](O)[C@H]2O)[C@@H](O)[C@H](O)[C@H]1O)c1ccccc1 (some centres undefined),Potency,[9],inactive
same,Potency,[10],inactive
same,Potency,[11],inactive
C[C@@]12OC(=O)[C@]1([C@@H](O)[C@@H]1C=CCCC1)NC(=O)[C@@H]2CCCl,Potency,[9],0.0294 µM (active)
same,Potency,[10],inactive
same,Potency,[11],inactive
C[C@@H]1CC[C@@]2(OC1)O[C@H]1C[C@H]3[C@@H]4CC=C5C[C@@H](O[C@@H]6O[C@H](CO)[C@@H](O[C@@H]7O[C@@H](C)[C@H](O)[C@@H](O)[C@H]7O)[C@H](O)[C@H]6O[C@@H]6O[C@@H](C)[C@H](O)[C@@H](O)[C@H]6O)CC[C@]5(C)[C@H]4CC[C@]3(C)[C@H]1[C@@H]2C,Potency,[10],inactive
same,Potency,[11],inactive
C=C1C[C@@]23C=CC(=O)[C@@](C)(CCC(=O)Nc4c(OC5O[C@H](CO)[C@@H](O)[C@H](O)[C@H]5O)ccc(C(=O)O)c4O)C2C[C@@H]1CC3 (some centres undefined),outcome,[8],inactive
CC(=O)O[C@H]1CC[C@@]2(C)C(CC[C@]3(C)C2CC=C2C4CC(C)(C)CC[C@]4(C)CC[C@]23C)C1(C)C (some centres undefined),outcome,[8],inactive
CN1C(=O)[C@@H](NC(=O)[C@H](CCC(F)(F)F)[C@H](CCC(F)(F)F)C(N)=O)N=C(c2ccccc2)c2ccccc21,Potency,[9],inactive
same,Potency,[10],inactive
same,Potency,[11],inactive
C/C=C(\C)C(=O)N[C@@H](c1ccccc1)[C@@H](O)C(=O)O[C@H]1C[C@@]2(O)[C@@H](OC(=O)c3ccccc3)[C@@H]3[C@]4(OC(C)=O)CO[C@@H]4C[C@H](O)[C@@]3(C)C(=O)[C@H](OC(C)=O)C(=C1C)C2(C)C,Potency,[9],inactive
same,Potency,[10],inactive
same,Potency,[11],inactive
C=C[C@H]1CN2CCC1C[C@@H]2[C@@H](O)c1ccnc2ccccc12 (some centres undefined),Potency,[9],inactive
C[C@@H](C1CC[C@@]2(O)C3=CC(=O)[C@@H]4C[C@@H](O)[C@@H](O)C[C@]4(C)[C@H]3CC[C@]12C)[C@H](O)CCC(C)(C)O (some centres undefined),Potency,[9],inactive
same,Potency,[10],inactive
same,Potency,[11],inactive
CC1(C)CC[C@]2(NC(=O)C(C)(F)F)CC[C@]3(C)[C@H](C(=O)C=C4[C@@]5(C)C=C(C#N)C(=O)C(C)(C)[C@@H]5CC[C@]43C)[C@@H]2C1,Potency,[9],1.31 µM (active)
same,Potency,[10],inactive
same,Potency,[11],inactive
